Among the data in PubChem BioAssay (Tox21) are Potency, max response and activity change, positive = activation values, retold here.

Unmarked numbers belong to inactive results. Records with an inconclusive call do not appear. Calls of active or inactive are those of the source. Unless noted, the call rests on the fitted dose curve; in most records, active means well fitted curve in the direction sought with a large enough effect in the repeat runs; inconclusive means weak or mixed curves; inactive means no such curve, though single readings can be large; an effect the other way counts as inactive or inconclusive.

Test [1] in a line: qHTS assay to identify small molecule agonists of the hypoxia (HIF-1) signaling pathway - cell viability counter screen (AID 1224844; calls by dose curve; further: nearly all actives have a fitted effect of over 50% in size). The method, boiled down:
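In this counter screen, HRE-bla ME-180 cell viability after 17 hrs of compound exposure at 37C was read by CellTiter-Glo luminescence, multiplexed with the beta-lactamase reporter measurement.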
(In general: Quantitative high-throughput screening tests each substance at several concentrations.)

A short description of test [2]: qHTS assay to identify small molecule agonists of H2AX (AID 1224845; active means well fitted activation curve with a large enough effect in the signal ratio in the repeat runs, not every such curve was filed as active; the % refers to the signal ratio). The method, boiled down: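 Wild-type CHO-K1 cells, plated overnight, exposed 3hr at 37C to 15 concentrations (0.76% DMSO final). Lysed, then HTRF anti-pH2AX (S139) cryptate and anti-H2AX-d2 antibodies, 24 hr room temperature; 665/620 nm emission read.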
Test [3] is described as follows: qHTS assay to identify small molecule agonists of the hypoxia (HIF-1) signaling pathway (AID 1224846; active means well fitted activation curve with a large enough effect in the signal ratio in the repeat runs, not every such curve was filed as active; the % refers to the signal ratio). The method, boiled down: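 ME-180 HRE-bla reporter cells; compounds in DMSO, 17 h at 37C; read-out beta-lactamase via CCF4-AM FRET.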
Test [4] in a line: qHTS assay to identify small molecule agonists of H2AX - cell viability counter screen (AID 1224847; calls by dose curve; further: nearly all actives have a fitted effect of over 30% in size; further: potency means the concentration at half of the fitted maximal effect). The method, boiled down: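 Counter-screen for viability: CellTiter-Glo ATP luminescence read after 3 h compound treatment (15-point titration, 0.76% DMSO final) of CHO-K1 cells at 37C, with 30 min room-temperature reagent incubation.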
Test [5] is described as follows: qHTS RealTime-Glo MT Cell Viability Assay in HEK293 cells - 32 hour (AID 1224868). Further: nearly all actives have a fitted effect of over 50% in size. Further: potency means the concentration at half of the fitted maximal effect. The method, boiled down:
(§1)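 HEK293 cells seeded with NanoLuc/prosubstrate reagent, rested 5 h at 37 C, then dosed and kept at 37 C up to 40 h. Nonlytic real-time luminescence from viable cells read at 0, 8, 16, 24, 32 and 40 h.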

A short description of test [6]: qHTS RealTime-Glo MT Cell Viability Assay in HEK293 cells - 16 hour (AID 1224872). Further: nearly all actives have a fitted effect of over 50% in size. Further: potency means the concentration at half of the fitted maximal effect. A digest of the protocol:
as §1

Test [7] can be described thus: qHTS RealTime-Glo MT Cell Viability Assay in HepG2 cells - 8 hour (AID 1224873). Further: nearly all actives have a fitted effect of over 55% in size. Further: potency means the concentration at half of the fitted maximal effect. The method, boiled down: (§2)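 HepG2 cells (600/well) mixed with RealTime-Glo MT reagent, settled 5 h at 37 C/5% CO2 before compound addition. Nonlytic NanoLuc luminescence from viable-cell prosubstrate reduction read repeatedly during 40 h treatment at 37 C.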
Test [8] in a line: qHTS RealTime-Glo MT Cell Viability Assay in HEK293 cells - 40 hour (AID 1224874). Further: nearly all actives have a fitted effect of over 50% in size. Further: potency means the concentration at half of the fitted maximal effect. The following applies: RealTime-Glo luminescence; max response: stronger effect = lower value. The method, boiled down: (§3)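 Kinetic, non-lysing viability readout. Seed HEK293 (600/well) with reagent, incubate 5 h at 37 C/5% CO2, pin 23 nL compound in DMSO, incubate at 37 C, read luminescence at 0, 8, 16, 24, 32, 40 h.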

Test [9] is described as follows: A CellTox Green Cytotoxicity Assay to monitor cytotoxicity in HEK293 cells - 24 hour (AID 1224875). Further: nearly all actives have a fitted effect of over 45% in size. The method, boiled down: (§4)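 Real-time, in one plate: 600 HEK293 cells/well with dead-cell DNA dye, pinned compound after 5 h, 37 C incubation over 40 h; viable cells give no appreciable fluorescence.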
The nature of test [10]: A CellTox Green Cytotoxicity Assay to monitor cytotoxicity in HepG2 cells - 24 hour (AID 1224878). Further: nearly all actives have a fitted effect of over 45% in size. Further: potency means the concentration at half of the fitted maximal effect. The method, boiled down:
(§5)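 Cytotoxicity was tracked as dead-cell DNA fluorescence in HepG2 cells treated with test compounds at 37 C; each time-point value comes from one kinetic series spanning 0, 8, 16, 24, 32 and 40 h.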

Test [11] can be described thus: A CellTox Green Cytotoxicity Assay to monitor cytotoxicity in HepG2 cells - 40 hour (AID 1224879). Further: nearly all actives have a fitted effect of over 40% in size. Further: potency means the concentration at half of the fitted maximal effect. The method, boiled down: as §5
Test [12] can be described thus: A CellTox Green Cytotoxicity Assay to monitor cytotoxicity in HEK293 cells - 0 hour (AID 1224869). Further: nearly all actives have a fitted effect of over 50% in size. The method, boiled down:
as §4

A short description of test [13]: qHTS RealTime-Glo MT Cell Viability Assay in HepG2 cells - 40 hour (AID 1224870). Further: nearly all actives have a fitted effect of over 50% in size. A digest of the protocol: as §2
Test [14] is described as follows: A CellTox Green Cytotoxicity Assay to monitor cytotoxicity in HEK293 cells - 40 hour (AID 1224871). Further: nearly all actives have a fitted effect of over 45% in size. The method, boiled down: as §4
Test [15] can be described thus: qHTS RealTime-Glo MT Cell Viability Assay in HepG2 cells - 32 hour (AID 1224877). Further: nearly all actives have a fitted effect of over 55% in size. A digest of the protocol:
(§6)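 HepG2 cells (600/well) were dispensed with RealTime-Glo reagents, incubated 5 h at 37 °C, then treated with compounds in DMSO for up to 40 h. Nonlytic NanoLuc luminescence reflecting viable cells was read at each stated time point.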

A short description of test [16]: qHTS RealTime-Glo MT Cell Viability Assay in HepG2 cells - 24 hour (AID 1224867). Further: nearly all actives have a fitted effect of over 50% in size. A digest of the protocol: as §6
Test [17] can be described thus: A CellTox Green Cytotoxicity Assay to monitor cytotoxicity in HepG2 cells - 16 hour (AID 1224876). Further: nearly all actives have a fitted effect of over 45% in size. The method, boiled down: as §5
A short description of test [18]: qHTS assay to identify small molecule agonists of the estrogen related receptor (ERR) signaling pathway from Tox21 library (AID 1224849; calls by dose curve; further: nearly all actives have a fitted effect of over 15% in size). The following applies: ERR reporter cell line, ONE-Glo luciferase, 18 h; at 92.4 µM (top of the series) unless noted. A digest of the protocol: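 Luciferase activity in ERR pathway reporter cells served as the agonist readout; exposure lasted 18 h at 37 C, with ONE-Glo detection after 30 min at room temperature.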

Test [19] is described as follows: qHTS RealTime-Glo MT Cell Viability Assay in HEK293 cells - 0 hour (AID 1224880). A digest of the protocol:
as §3
On the % scale 0 is the no-effect control and ±100 the full control effect.

Take `FC(F)C(F)(F)OCC(Cn1cncn1)c1ccc(Cl)cc1Cl` (stereo not given): the Potency entry in test [1], in test [2], in test [3] and in test [9] was “inactive” each time. Also, the Potency in [4] was 112 µM (active); in test [5], 21.7 µM (active); in test [6], 24.4 µM (active); in test [7] it was 54.6 µM (active); in test [8] it was 21.7 µM (active); in test [10], 48.7 µM (active). The Potency in test [11] was 48.7 µM (active).

As for `CCO/N=C(\CC)C1=C(O)CC(c2c(C)cc(C)cc2C)CC1=O` (stereo not given), the Potency entry in [1], in test [2], in test [3], in test [4], in test [12] and in [13] was “inactive” each time. The Potency result in test [14], in test [7], in test [9] and in test [15] was “inactive” each time.

`CCCC[N+]1(C)CCCC1` (tested in a mixture with another compound): the Potency result in test [1], in test [2], in test [3], in test [4], in [16] and in test [5] was “inactive” throughout. The Potency result in test [12], in test [13], in test [14], in test [6], in [7] and in test [17] was “inactive” in each case. Moreover, the Potency entry in test [15], in [10] and in test [11] was “inactive” in each case. For the same compound, the max response in test [8] is 8.56%.

`Cc1c([N+](=O)[O-])cc2c(c1[N+](=O)[O-])C(C)(C)CC2(C)C`: the Potency result in [1], in [2], in test [3], in [16], in test [5] and in test [12] was “inactive” in each case. Also, the Potency result in test [13], in test [6], in test [7], in test [9], in test [17] and in test [15] was “inactive” each time. Moreover, the Potency entry in [10], in test [11] and in test [19] was “inactive” throughout. Moreover, the activity change, positive = activation in [18] is -30.3%. Moreover, the max response in [8] was -1.57%.

`CCC1(CC)C(=O)N=C(O)NC1=O`: the Potency result in [1], in [2], in test [3], in test [4], in test [16] and in test [5] was “inactive” each time. Further, the Potency result in [13], in test [14], in test [6], in test [7], in test [9] and in [17] was “inactive” throughout. In addition, the Potency result in [15], in test [10], in test [11] and in [19] was “inactive” throughout. The max response in test [8] is -0.914%.

For the compound `CCC(C)Br` (stereo not given), the Potency entry in test [1], in [2], in [3], in test [4], in [5] and in test [12] was “inactive” throughout. Moreover, the Potency result in test [13], in test [14], in test [6], in test [7], in test [17] and in test [15] was “inactive” each time. In addition, the Potency result in [10], in test [11] and in [19] was “inactive” in each case.

For the compound `CC(C)Br`, the Potency result in test [1], in [2], in [3], in [4], in test [16] and in test [5] was “inactive” in each case. The Potency result in [12], in test [13], in test [14], in [7], in test [17] and in test [15] was “inactive” throughout. In addition, the Potency entry in test [10] and in test [11] was “inactive” throughout. Besides, in [8], the max response was -13.8%.

With `Nc1nc(N)nc(Cl)n1`, the Potency result in test [1], in [2], in [3], in test [4], in [16] and in [5] was “inactive” throughout. Besides, the Potency result in [12], in test [13], in [14], in test [6], in test [7] and in [9] was “inactive” each time. The Potency result in test [17], in [10], in test [11] and in test [19] was “inactive” each time. Besides, in test [8], the max response was 1.73%.

On to `COc1c2c(cc3c1OCO3)CCN(C)C2`, for which the Potency entry in test [1], in test [2], in test [3], in [4], in test [16] and in test [5] was “inactive” in each case. Also, the Potency result in [13], in [14], in [6], in [7], in [9] and in test [17] was “inactive” each time. The Potency result in test [15], in test [10], in test [11] and in test [19] was “inactive” each time. In addition, in [8], the max response is -9.04%.
